Results from PubChem BioAssay (Tox21).
Results filed as inconclusive are left out. Where a call stands in place of a potency, no number is given. Activity calls are given as the source filed them. Unless noted, the call rests on the fitted dose curve; in most records, active means well fitted curve in the direction sought with a large enough effect in the repeat runs; inconclusive means weak or mixed curves; inactive means no such curve, though single readings can be large; an effect the other way counts as inactive or inconclusive.

What was measured:
[1] = qHTS assay to identify small molecule antagonists of the estrogen receptor beta (ER-beta) signaling pathway - cell viability counter screen (AID 1259382); further: nearly all actives have a fitted effect of over 55% in size; further: potency means the concentration at half of the fitted maximal effect
Outline: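 Cytotoxicity counter screen multiplexed with the beta-lactamase antagonist assay: GripTite HEK293T ER-beta-bla cells were treated 16 hr with test chemicals in the presence of 1nM 17-beta-estradiol, and viability was measured by CellTiter-Glo.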

[2] = qHTS assay to identify small molecule agonists or antagonists of the thyroid stimulating hormone receptor (TSHR) signaling pathway - wild type cell line counter screen (AID 1259384; calls by dose curve)
Outline: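 Wild-type Hek293 cells, 800/well, 18 h at 37C, then compound with Ro20-1724 for 30 min RT. cAMP by HTRF (cAMP-d2/anti-cAMP cryptate), 1 h RT, fluorescence read. 15 concentrations, triplicates.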

[3] = target: Thyrotropin receptor (Homo sapiens) (UniProt P16473); assay: qHTS assay to identify small molecule antagonists of the thyroid stimulating hormone receptor (TSHR) signaling pathway (AID 1259385; calls by dose curve; further: nearly all actives have a fitted effect of over 20% in size; further: potency means the concentration at half of the fitted maximal effect)
Outline: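 TSHR-HEK293 cells (800/well) plated 18 h, then compounds with Ro20-1724 and TSH at 1.5 ng/mL final, 30 min at room temperature. cAMP quantified by HTRF (cAMP-d2/anti-cAMP-cryptate, 1 h); 15 concentrations in triplicate.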

[4] = qHTS assay to identify small molecule agonists of the estrogen receptor alpha (ER-alpha) signaling pathway in the presence of an antagonist - cell viability counter screen (AID 1259386);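 further: cells exposed to compounds for 22 h at 37 °C before the viability read; nearly all actives have a fitted effect of over 30% in size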; further: potency means the concentration at half of the fitted maximal effect
Outline: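 Cytotoxicity was measured in parallel with the ERE-luciferase agonist screen, in the same wells. The cells were VM7Luc4E2, which endogenously express ER-alpha, and treatment was with compounds plus 10.0nM ICI-182,780 for 22hr.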

[5] = qHTS assay to identify small molecule antagonists of the progesterone receptor (PR) signaling pathway - cell viability counter screen (AID 1346798); further: nearly all actives have a fitted effect of over 50% in size; further: potency means the concentration at half of the fitted maximal effect
Outline: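 Viability was determined by ATP-based luminescence (CellTiter-Glo) in PR-UAS-bla HEK293T cells cultured in 2% charcoal-stripped serum and incubated 16 hr with compounds under R5020 stimulation.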

[6] = qHTS assay to identify small molecule antagonists of the TGF-beta/Smad signaling pathway - cell viability counter screen (AID 1346824); further: nearly all actives have a fitted effect of over 50% in size
Outline: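 SBE-bla HEK 293T cells, incubated overnight, then compound plus 0.25 ng/mL TGF-beta1 (stock added) for 5 hr at 37 C. Viability was read in the same wells by CellTiter-Glo luminescence after 30 min at room temperature.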

[7] = qHTS assay to identify small molecule agonists of the TGF-beta/Smad signaling pathway - cell viability counter screen (AID 1346829); further: top concentration of the series differs between compounds; nearly all actives have a fitted effect of over 45% in size
Outline: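 Tox21 qHTS format: SBE-bla HEK 293T cells treated with DMSO-dissolved compounds for 5 hr; CellTiter-Glo luminescence after 30 min at room temperature.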

[8] = target: Thyrotropin-releasing hormone receptor (Homo sapiens) (UniProt P34981); assay: qHTS assay to identify small molecule antagonists of the thyrotropin-releasing hormone receptor (TRHR) signaling pathway (AID 1346877; active means well fitted inhibition curve with a large enough effect in the repeat runs, not every such curve was filed as active; further: series mostly up to about 51 µM)
Outline: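 Antagonism is measured as suppression of the calcium response to 1 nM TRH in TRHR-HEK293 cells that have been dye-loaded for 2 h at 37 °C after overnight plating. Each compound is tested at 15 concentrations in triplicate.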

[9] = target: Thyrotropin-releasing hormone receptor (Homo sapiens) (UniProt P34981); assay: qHTS assay to identify small molecule agonists of the thyrotropin-releasing hormone receptor (TRHR) signaling pathway (AID 1346891; calls by dose curve; further: potency means the concentration at half of the fitted maximal effect;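 on activation: HEK293 cells expressing TRHR with calcium dye readout; series mostly up to about 58 µM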)
Outline: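 Kinetic fluorescence (3 min, 1 s intervals) reported intracellular calcium after compound transfer onto TRHR-Hek293 cells pre-loaded with dye for 2 h at 37 °C.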

[10] = Human pregnane X receptor (PXR) small molecule agonists, qHTS cell viability counter screen (AID 1346977); further: nearly all actives have a fitted effect of over 50% in size; further: potency means the concentration at half of the fitted maximal effect
Outline: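 HepG2 cells stably carrying the PXR-Luc reporter are cultured with 5% charcoal-stripped FBS and treated with compounds for 24hr. CellTiter-Fluor is added at 23hr and fluorescence is read after 1hr.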

[11] = qHTS assay to identify small molecule agonists of the estrogen receptor beta (ER-beta) signaling pathway - cell viability counter screen (AID 1259380); further: nearly all actives have a fitted effect of over 30% in size; further: potency means the concentration at half of the fitted maximal effect
Outline: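 Cytotoxicity is measured in parallel with the reporter screen: after 16 hr compound exposure at 37C and a 2 hr LiveBLAzer step, CellTiter-Glo is added to the same ER-beta-UAS-bla HEK293T wells and luminescence read after 30 min.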

[12] = qHTS assay to identify small molecule agonists of the progesterone receptor (PR) signaling pathway - cell viability counter screen (AID 1346799; calls by dose curve; further: nearly all actives have a fitted effect of over 45% in size; further: potency means the concentration at half of the fitted maximal effect)
Outline: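 Viability was scored by ATP luminescence (CellTiter-Glo, 30 min, room temperature) in the same wells used for the reporter readout, after 16 hr compound exposure of PR-UAS-bla HEK293T cells.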

[13] = qHTS assay to identify small molecule agonists of the TGF-beta/Smad signaling pathway (AID 1346859; active means well fitted activation curve with a large enough effect in the signal ratio in the repeat runs, not every such curve was filed as active; the % refers to the signal ratio; further: series mostly up to about 77 µM)
Outline: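 Dual-wavelength fluorescence (460/530 nm emission) quantified beta-lactamase expression under the Smad binding element in HEK 293T cells following 5 hr compound treatment at 37 C.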

[14] = target: Progesterone receptor (Homo sapiens) (UniProt P06401); assay: qHTS assay to identify small molecule agonists of the progesterone receptor (PR) signaling pathway (AID 1346784; calls by dose curve; further: nearly all actives have a fitted effect of over 30% in size)
Outline: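 The screen uses PR-UAS-bla HEK 293T cells in charcoal-stripped serum (2%). Compounds are applied for 16 hr at 37C after a 6 hr pre-incubation, and reporter activity is detected with a FRET beta-lactamase substrate after 2 hr at room temperature.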

[15] = target: Estrogen receptor (Homo sapiens) (UniProt P03372); assay: qHTS assay to identify small molecule agonists of the estrogen receptor alpha (ER-alpha) signaling pathway in the presence of an antagonist (AID 1259383; calls by dose curve; further: top concentration of the series differs between compounds; nearly all actives have a fitted effect of over 15% in size)
Outline: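 Agonist-mode confirmation in the presence of the ER antagonist ICI-182,780 at 10.0nM final. Breast-derived VM7Luc4E2 reporter cells were exposed to compounds for 22hr, and ERE-driven luciferase was quantified by luminescence.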

[16] = target: Progesterone receptor (Homo sapiens) (UniProt P06401); assay: qHTS assay to identify small molecule antagonists of the progesterone receptor (PR) signaling pathway (AID 1346795; active means well fitted inhibition curve with a large enough effect in the signal ratio in the repeat runs, not every such curve was filed as active; the % refers to the signal ratio; further: potency means the concentration at half of the fitted maximal effect)
Outline: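 After 6 hr plating at 37C in 2% stripped-serum medium, PR-UAS-bla HEK293T cells got compounds, then 1 nM R5020. Sixteen hours later, LiveBLAzer substrate was applied for 2 hr at room temperature and fluorescence was recorded.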

[17] = target: Androgen receptor (Homo sapiens) (UniProt P10275); assay: qHTS assay to identify small molecule agonists of the androgen receptor (AR) signaling pathway in the presence of an antagonist (AID 1259381; calls by dose curve; further: nearly all actives have a fitted effect of over 15% in size; further: potency means the concentration at half of the fitted maximal effect)
Outline: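 Agonist-mode confirmation screen: human MDA-kb2 cells stably expressing luciferase under an MMTV promoter bearing AR and GR response elements, co-treated with 3.0uM nilutamide (final). Luminescence measured after 16hr compound incubation.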

Sequence of Thyrotropin receptor (Homo sapiens) (P16473 whole entry, looked up): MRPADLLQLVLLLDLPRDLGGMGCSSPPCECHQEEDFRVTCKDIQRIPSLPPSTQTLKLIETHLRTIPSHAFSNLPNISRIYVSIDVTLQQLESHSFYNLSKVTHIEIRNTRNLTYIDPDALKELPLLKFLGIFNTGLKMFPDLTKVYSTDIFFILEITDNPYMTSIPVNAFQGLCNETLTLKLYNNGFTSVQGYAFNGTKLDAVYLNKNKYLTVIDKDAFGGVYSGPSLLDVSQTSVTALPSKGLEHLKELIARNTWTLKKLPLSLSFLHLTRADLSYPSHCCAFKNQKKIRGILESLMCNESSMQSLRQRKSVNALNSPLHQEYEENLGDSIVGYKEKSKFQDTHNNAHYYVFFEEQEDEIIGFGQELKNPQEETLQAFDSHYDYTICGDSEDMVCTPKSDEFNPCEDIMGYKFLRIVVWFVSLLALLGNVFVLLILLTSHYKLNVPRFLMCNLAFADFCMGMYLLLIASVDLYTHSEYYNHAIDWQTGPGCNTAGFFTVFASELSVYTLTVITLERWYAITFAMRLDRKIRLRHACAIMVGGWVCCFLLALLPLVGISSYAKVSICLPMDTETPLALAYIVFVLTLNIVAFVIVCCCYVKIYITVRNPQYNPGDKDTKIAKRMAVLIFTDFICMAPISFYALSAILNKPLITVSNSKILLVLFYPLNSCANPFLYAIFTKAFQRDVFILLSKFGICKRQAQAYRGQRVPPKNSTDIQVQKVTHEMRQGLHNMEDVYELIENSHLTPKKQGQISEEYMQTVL
Sequence of Estrogen receptor (Homo sapiens) (P03372 whole entry, looked up): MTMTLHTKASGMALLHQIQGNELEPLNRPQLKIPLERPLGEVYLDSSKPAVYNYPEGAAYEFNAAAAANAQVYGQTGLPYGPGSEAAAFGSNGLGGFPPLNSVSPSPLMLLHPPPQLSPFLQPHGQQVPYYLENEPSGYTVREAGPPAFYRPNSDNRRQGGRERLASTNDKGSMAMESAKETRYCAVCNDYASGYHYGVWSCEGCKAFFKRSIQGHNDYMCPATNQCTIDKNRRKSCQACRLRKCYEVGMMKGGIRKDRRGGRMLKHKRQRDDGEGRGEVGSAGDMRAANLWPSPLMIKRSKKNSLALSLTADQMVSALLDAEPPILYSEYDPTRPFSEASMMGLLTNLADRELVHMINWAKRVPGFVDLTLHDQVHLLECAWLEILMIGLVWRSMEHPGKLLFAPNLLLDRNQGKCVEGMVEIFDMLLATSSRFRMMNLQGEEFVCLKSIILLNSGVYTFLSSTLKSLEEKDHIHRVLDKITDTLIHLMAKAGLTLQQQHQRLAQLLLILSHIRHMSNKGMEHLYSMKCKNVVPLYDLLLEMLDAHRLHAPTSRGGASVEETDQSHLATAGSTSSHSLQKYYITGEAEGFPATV
Sequence of Thyrotropin-releasing hormone receptor (Homo sapiens) (P34981 whole entry, looked up): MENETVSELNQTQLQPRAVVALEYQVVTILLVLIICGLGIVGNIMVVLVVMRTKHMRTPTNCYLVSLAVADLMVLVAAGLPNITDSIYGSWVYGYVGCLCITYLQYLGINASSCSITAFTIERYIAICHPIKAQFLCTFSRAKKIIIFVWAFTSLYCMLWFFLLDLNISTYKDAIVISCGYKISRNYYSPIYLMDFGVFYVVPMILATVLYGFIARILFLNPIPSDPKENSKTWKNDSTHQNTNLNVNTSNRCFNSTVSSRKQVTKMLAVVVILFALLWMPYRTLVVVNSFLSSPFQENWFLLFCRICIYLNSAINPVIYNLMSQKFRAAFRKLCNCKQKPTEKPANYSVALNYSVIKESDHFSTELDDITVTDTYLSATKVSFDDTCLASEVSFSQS
Sequence of Progesterone receptor (Homo sapiens) (P06401 whole entry, looked up): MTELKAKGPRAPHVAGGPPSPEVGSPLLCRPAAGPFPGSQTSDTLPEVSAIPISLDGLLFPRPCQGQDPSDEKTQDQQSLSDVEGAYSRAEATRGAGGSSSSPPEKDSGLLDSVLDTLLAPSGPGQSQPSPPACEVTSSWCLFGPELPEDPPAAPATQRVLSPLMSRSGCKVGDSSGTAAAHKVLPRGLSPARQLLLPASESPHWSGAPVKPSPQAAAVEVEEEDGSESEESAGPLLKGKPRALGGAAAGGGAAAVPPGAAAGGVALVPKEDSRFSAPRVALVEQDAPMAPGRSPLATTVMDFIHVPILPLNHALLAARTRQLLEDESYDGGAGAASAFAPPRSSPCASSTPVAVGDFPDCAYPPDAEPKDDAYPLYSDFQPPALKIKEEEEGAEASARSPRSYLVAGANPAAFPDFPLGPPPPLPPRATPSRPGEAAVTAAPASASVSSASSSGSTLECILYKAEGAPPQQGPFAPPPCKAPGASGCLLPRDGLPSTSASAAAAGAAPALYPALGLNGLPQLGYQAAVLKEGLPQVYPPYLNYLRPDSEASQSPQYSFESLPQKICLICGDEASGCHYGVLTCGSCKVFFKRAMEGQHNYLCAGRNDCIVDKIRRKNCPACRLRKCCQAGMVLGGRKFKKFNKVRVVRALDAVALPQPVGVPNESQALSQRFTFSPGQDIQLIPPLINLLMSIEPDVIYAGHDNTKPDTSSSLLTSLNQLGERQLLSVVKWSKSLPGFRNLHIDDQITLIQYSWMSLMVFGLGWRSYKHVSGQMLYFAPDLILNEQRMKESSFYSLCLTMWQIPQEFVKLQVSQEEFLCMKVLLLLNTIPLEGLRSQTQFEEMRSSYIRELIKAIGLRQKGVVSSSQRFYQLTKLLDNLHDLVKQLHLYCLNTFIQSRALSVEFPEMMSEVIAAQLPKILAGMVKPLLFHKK
Sequence of Androgen receptor (Homo sapiens) (P10275 whole entry, looked up): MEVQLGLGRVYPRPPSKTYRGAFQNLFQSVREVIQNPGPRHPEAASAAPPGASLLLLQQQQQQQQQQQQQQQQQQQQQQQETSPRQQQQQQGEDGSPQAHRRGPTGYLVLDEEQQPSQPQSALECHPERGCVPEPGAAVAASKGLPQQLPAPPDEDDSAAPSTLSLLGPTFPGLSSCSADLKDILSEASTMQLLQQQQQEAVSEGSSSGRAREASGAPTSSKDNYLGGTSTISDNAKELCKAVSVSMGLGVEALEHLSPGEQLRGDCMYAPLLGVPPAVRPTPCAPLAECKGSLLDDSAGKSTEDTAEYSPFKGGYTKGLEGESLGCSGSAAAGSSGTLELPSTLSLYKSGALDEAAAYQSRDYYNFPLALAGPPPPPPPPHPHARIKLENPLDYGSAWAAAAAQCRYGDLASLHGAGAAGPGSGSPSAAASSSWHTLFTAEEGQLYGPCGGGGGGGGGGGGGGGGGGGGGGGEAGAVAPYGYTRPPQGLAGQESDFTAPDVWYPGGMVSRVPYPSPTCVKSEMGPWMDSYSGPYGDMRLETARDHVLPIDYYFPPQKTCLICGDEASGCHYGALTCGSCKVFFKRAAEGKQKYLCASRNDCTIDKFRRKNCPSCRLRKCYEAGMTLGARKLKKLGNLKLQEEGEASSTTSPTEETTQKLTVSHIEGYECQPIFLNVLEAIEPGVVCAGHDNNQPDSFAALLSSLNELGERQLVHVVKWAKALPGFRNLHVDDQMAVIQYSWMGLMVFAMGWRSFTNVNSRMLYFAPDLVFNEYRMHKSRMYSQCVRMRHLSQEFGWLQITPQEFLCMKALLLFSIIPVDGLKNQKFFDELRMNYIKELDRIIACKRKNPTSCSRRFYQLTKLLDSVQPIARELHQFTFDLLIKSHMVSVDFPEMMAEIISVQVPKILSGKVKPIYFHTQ

Structure (SMILES)	Potency [1]	outcome [2]	Potency [3]	Potency [4]	Potency [5]	Potency [6]	Potency [7]	Potency [8]	Potency [9]	Potency [10]	Potency [11]	Potency [12]	Potency [13]	outcome [14]	Potency [15]	Potency [16]	Potency [17]
CCC(C)c1cc([N+](=O)[O-])cc([N+](=O)[O-])c1OC(=O)OC(C)C (centres undefined)	inactive	inactive	inactive	54.5 µM (active)	inactive	inactive	inactive	inactive	inactive	34.4 µM (active)	–	–	–	–	–	–	–
CCN(CC)CCNc1ccc(CO)c2sc3ccccc3c(=O)c12	11.9 µM (active)	–	–	10.6 µM (active)	15 µM (active)	inactive	inactive	inactive	inactive	–	10.6 µM (active)	13.3 µM (active)	inactive	–	–	–	–
C=CCCCCCCC=C	inactive	–	–	inactive	–	inactive	–	inactive	inactive	inactive	inactive	–	inactive	inactive	–	–	–
O=Nc1ccc(NO)cc1	inactive	–	–	inactive	inactive	inactive	inactive	inactive	inactive	–	inactive	inactive	inactive	inactive	–	–	–
CCCCCCCCCCOCC(O)CN (centres undefined)	26.6 µM (active)	inactive	inactive	–	–	–	–	inactive	inactive	26.6 µM (active)	26.6 µM (active)	29.8 µM (active)	inactive	–	inactive	–	–
CC(C)c1cccc(C(C)C)c1N1C(=O)c2ccc(O)cc2C1=O	–	inactive	inactive	–	–	inactive	inactive	inactive	inactive	inactive	–	–	–	inactive	–	6.11 µM (active)	–
O=C1OC(OC(=O)c2cccnc2Nc2cccc(C(F)(F)F)c2)c2ccccc21 (centres undefined)	–	inactive	inactive	inactive	inactive	inactive	–	–	–	inactive	–	inactive	inactive	–	–	inactive	–
CCCCCCCCCCCCCCNCCO	inactive	inactive	23.7 µM (active)	inactive	–	inactive	inactive	–	–	inactive	26.6 µM (active)	–	inactive	inactive	inactive	inactive	–
C[n+]1c2cc(N)ccc2cc2ccc(N)cc21 (tested in a mixture with another compound)	–	–	–	–	–	inactive	inactive	inactive	7.56 µM (active)	–	11.9 µM (active)	–	–	–	–	–	inactive
C[C@]12CC[C@H]3C(=CCc4cc(O)ccc43)[C@@H]1CCC2=O	30.6 µM (active)	inactive	–	inactive	–	inactive	inactive	inactive	inactive	inactive	27.3 µM (active)	–	inactive	inactive	–	–	5.45 µM (active)
CC(CN(C)C)CN1c2ccccc2CCc2ccccc21 (centres undefined)	23.7 µM (active)	inactive	29.8 µM (active)	inactive	–	inactive	inactive	inactive	–	26.6 µM (active)	26.6 µM (active)	16.8 µM (active)	–	–	inactive	–	–
